Compound activity from PubChem BioAssay.
Most compounds without a hit are left out; they make up all but 9.4% or so of the library.
Rab9 prom act: activators of Rab9 promoter; 320,000 compounds, 2.8% hits; Potency, µM (highest dose often 9.22 µM), inactives show at the top dose activation, negative = inhibition, hits mostly activators; Huh7 Rab9 promoter-luciferase reporter, luminescence, 24 h; also: % of control where 0% means no effect; nearly all actives have a fitted effect of over 60% in size
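Huh7 cells stably carrying Rab9 promoter–luciferase reporter, plated 1500 cells/well, compound added after 2 h and incubated 24 h at 37 °C; luciferase luminescence then read after 10 min with detection reagent.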
SMN2 splice enh: SMN2 splice variant enhancement; 210,000 compounds, 2.8% hits; Potency, µM (highest dose often 46.1 µM), for inactives: top-dose activity change, positive = activation, usual class: activators; HEK293 SMN2-luciferase splicing reporter, luminescence, 30-36 h; also: % of control where 0% means no effect; nearly all actives have a fitted effect of over 55% in size
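HEK293 cells carry an SMN2 minigene-luciferase reporter in which exon 7 inclusion puts luciferase in frame. Cells were seeded at 2000 cells/well, attached for 10-12 hours, then exposed to compounds for 30-36 hours at 37C before ONE-Glo luminescence.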
ELG1 repair inh: ELG1-dependent DNA repair inhibition; 330,000 compounds, 2.3% hits; HEK293T ELG1-luciferase reporter, luminescence, 16 h; DNA damage induced by 5-fluorouridine; Potency, µM (top dose mostly 46.1 µM), inactives show at the highest dose activity change, negative = inhibition, usual class: inhibitors; also: % is scaled to controls: 0 for no effect and ±100 for the full control effect; nearly all actives have a fitted effect of over 55% in size
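Luminescence from the luciferase reporter, measured 30 min after ONE-Glo reagent at room temperature, was the read-out. Beforehand, 2,000 cells per well were exposed for 16 hr at 37 °C to 5-fluorouridine together with compound or vehicle.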
FLuc modulator: firefly luciferase modulation, counter-screen for miR-21 project. 360,000 compounds, 6.9% hits. Potency, µM (doses to about 57.5 µM), without a hit: at the highest dose activity change, negative = inhibition, usual class: inhibitors. AID 588342. P08659. purified FLuc, Km substrates, luminescence inhibition;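 also: plate controls were vehicle for no effect and reference inhibitor for full effect; nearly all actives have a fitted effect of over 55% in size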
Target sequence (P08659 whole entry, looked up): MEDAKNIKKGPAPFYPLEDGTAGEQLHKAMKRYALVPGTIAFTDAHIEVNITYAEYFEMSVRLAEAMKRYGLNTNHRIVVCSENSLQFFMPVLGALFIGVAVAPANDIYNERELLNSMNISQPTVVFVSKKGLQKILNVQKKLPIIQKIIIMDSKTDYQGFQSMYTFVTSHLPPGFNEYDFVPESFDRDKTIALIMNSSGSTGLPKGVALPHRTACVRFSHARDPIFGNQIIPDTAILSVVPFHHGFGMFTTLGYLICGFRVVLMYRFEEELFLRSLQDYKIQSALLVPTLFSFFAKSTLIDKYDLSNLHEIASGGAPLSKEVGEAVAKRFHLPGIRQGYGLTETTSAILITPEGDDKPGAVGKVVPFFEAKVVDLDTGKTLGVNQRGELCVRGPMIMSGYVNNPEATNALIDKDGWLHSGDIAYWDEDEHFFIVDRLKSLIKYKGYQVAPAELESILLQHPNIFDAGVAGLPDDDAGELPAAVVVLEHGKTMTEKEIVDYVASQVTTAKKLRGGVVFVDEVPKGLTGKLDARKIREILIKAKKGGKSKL
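Purified P. pyralis luciferase, 10 nM final, with Km-level 10 uM D-luciferin and 10 uM ATP in 50 mM Tris acetate pH 7.5, 10 mM Mg acetate, 0.01% Tween-20, 0.05% BSA; 6-point qHTS titration about 60 µM downward; luminescence read.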
NPC1 prom act: activators of NPC1 promoter | 320,000 compounds, 2.4% hits | Potency, µM (series often up to 9.22 µM), inactives show at the highest dose activation, most hits filed as activators | AID 485313 | Huh7 NPC1 promoter luciferase reporter, 24 h; also: % of control where 0% means no effect; nearly all actives have a fitted effect of over 60% in size
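Huh7 cells stably carrying NPC1 promoter–luciferase, plated in Opti-MEM with 10% FBS for 2 h, were exposed to compound in DMSO for 24 h at 37 °C; luciferase reagent was added for 10 min and luminescence read.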
ELG1 genotoxic: induces genotoxicity in HEK293T cells with luciferase-tagged ELG1; HEK293T ELG1-luciferase reporter, luminescence, 16 h; Potency, µM (titrated, usually from 46 µM), without a hit: at the highest dose activity change, positive = activation, usual class: activators; 330,000 compounds, 1.3% hits; also: % of control where 0% means no effect; nearly all actives have a fitted effect of over 60% in size
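Quantitative HTS format in 1536-well plates. HEK293T ELG1-luciferase reporter cells receive test compound and are incubated 16 hr at 37 °C, 5% CO2; ONE-Glo added, 30 min room temperature, then luminescence read.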
* marks the source's active call; other numbers are inactive results; ? = inconclusive; / = no result shown; [ ] = remark or other dose. Calls follow the shape of the dose curve; as a rule, active = well fitted curve in the direction sought with a large enough effect; inconclusive = small, poorly fitted or top-dose-only effect, or another doubt; inactive = no such curve, though single readings can be large; an effect the other way counts as inactive or inconclusive. Potency is read from the fitted curve at half-maximal effect.

SMILES | Rab9 prom act | SMN2 splice enh | ELG1 repair inh | FLuc modulator | NPC1 prom act | ELG1 genotoxic
O=C(/C=C/c1cccs1)c1ccc(NC(=O)c2ccccc2F)cc1 | 20% | 4% | ? | 3µM* | 12% | 22%
O=C(Nc1nnc(C2CC2)o1)c1ccc(S(=O)(=O)N2CCCc3ccccc32)cc1 | -11% | -53% | 7.3µM* | 1% | -11% | -12%
Cn1c(=O)c(C(=O)NCc2ccc(F)cc2)c(O)c2ccccc21 | 6% | / | 16% | -15% | -2% | 0%
C/C(=N\OC(=O)c1ccc(Cl)cc1)c1nccs1 | 1% | -19% | -8% | 0.48µM* | 1% | 1%
O=[N+]([O-])c1ccc2cn(-c3ccccc3)nc2c1 | 2µM* | 18µM* | ? | 9.5µM* | ? | ?
CC(C)(C)c1ccc(-c2noc(CNC(=O)c3ccco3)n2)cc1 | 6% | / | 20% | 15µM* | 0% | 10%
CC1CN(C(=O)c2ccc(-c3ccccc3Cl)o2)CC(C)O1 (configuration not stated) | 27% | / | ? | ? | 17% | 4%
COc1ccccc1C(=O)CSc1ccccn1 | ? | 28% | ? | 17µM* | 28% | ?
Clc1ccc(OCc2nnc(SCc3nc4ccccc4[nH]3)n2Cc2ccco2)cc1 | -12% | -85% | 16µM* | -14% | -2% | -16%
COc1cccc(N2CCc3c(C)nc4ccc(Cl)cc4c32)c1 | -6% | / | 23µM* | -1% | -8% | -17%
Cc1ccc(C(=O)c2cnc3cc4c(cc3c2S(=O)(=O)c2ccccc2)OCCO4)cc1 | 13% | -85% | ? | 1.7µM* | 14% | 11%
COc1cc([N+](=O)[O-])ccc1NC(=O)N1CCC2(CC1)Nc1ccccc1-n1cccc12 | / | / | / | -12% | / | /
CCOC(=O)Cc1csc(NC(=O)c2cccc(OC)c2)n1 | 0% | -3% | 7% | ? | 4% | 3%
Cc1nn(CCCC(=O)NCc2ccccc2)c(=O)c2cc3sccc3n12 | / | -3% | / | -9% | / | /
Cc1cccc(Nc2ncc3c(n2)CC(C)CC3=O)c1 (configuration not stated) | 3.5µM* | 11µM* | ? | 9.5µM* | 3.5µM* | 4.6µM*
Cc1ccc(-c2cc(C(=O)Nc3ccccc3C)c3ccccc3n2)o1 | -3% | 1% | ? | 8.5µM* | -6% | 1%
Cc1nnc(SCc2ccc(Cl)cc2Cl)[nH]c1=O | -1% | 10% | ? | ? | 0% | ?
CCCN1CCN(c2nnc(-n3cccc3C(=O)Nc3ccccc3C(F)(F)F)s2)CC1 | / | / | / | -1% | / | /
CCCC12CN3CC(CCC)(CN(C1)C3c1ccc(OCc3ccccc3)cc1)C2=O (configuration not stated) | / | 1% | / | 0% | / | /
CCN(Cc1ccccc1)S(=O)(=O)c1ccc(-c2coc(C)n2)cc1 | / | / | / | -19% | / | /
COC(=O)[C@@H]1CCCN1C(=O)[C@H]1C[C@@H]1[C@H](NC(=O)OCc1ccccc1)c1ccccc1 | / | -3% | / | / | / | /
CCCCCCCCCCCCC/C=C/[C@@H](O)[C@H](COP(=O)([O-])OCC[N+](C)(C)C)NC(=O)CCCCCCCCCCCCCCCCC | / | 7% | / | / | / | /
CCc1ccc(NC(=O)c2cc3nc(-c4ccc(C)cc4)cc(C(F)(F)F)n3n2)cc1 | / | 6% | / | 1% | / | /
Cc1cc(OCC(=O)Nc2ccc3c(c2)OCCO3)ccc1Cl | 4% | -9% | ? | 19µM* | 1% | 17%
COC(=O)C1=C(C(=O)OC)[C@@H]2Nc3ccccc3[C@@]23C[C@@H](C(=O)OC)N(S(=O)(=O)c2cccs2)C3=N1 | / | 18%[9.22 µM] | / | / | / | /
SMILES | Rab9 prom act | SMN2 splice enh | ELG1 repair inh | FLuc modulator | NPC1 prom act | ELG1 genotoxic
COc1cccc(CNC(=O)CSc2nnc(C)c3c(C)n(-c4ccccc4)nc23)c1OC | / | / | / | -4% | / | /
Cc1c(C(=O)Nc2ccccc2)cn2c(nc3ccccc32)c1C#N | -2% | -4% | 4% | -2% | -1% | 9%
CCCC(=O)Nc1ccc2nn(-c3ccc(CC)cc3)nc2c1 | / | 14% | / | ? | / | /
CCn1cnc2cc(NCc3ccc(Cl)cc3)ccc21 | 2.5µM* | / | ? | 11µM* | 2.8µM* | ?
COc1ccccc1S(=O)(=O)Cc1ccc(C(=O)NCc2ccc(Cl)cc2)o1 | / | -26% | / | 3% | / | /
CC(=O)N1CCC2(CCCN(c3ccccn3)C2)CC1 | / | -3% | / | / | / | /
Cc1cc(=O)[nH]c(N/N=C/c2ccccc2Cl)n1 | 19% | / | ? | -12% | 15% | 5%
CCOC(=O)C1CCN(c2nc3c(S(=O)(=O)c4ccccc4)nnn3c3ccc(Cl)cc23)CC1 | / | 3% | / | -3% | / | /
N#Cc1cccc(CS(=O)(=O)c2nc3ccccc3s2)c1 | / | 1% | / | / | / | /
O=Cc1ccc(OCc2nnc(-c3ccccc3Br)o2)cc1 | -1% | / | ? | ? | -2% | 15%
O=C(O/N=C(\c1ccccc1)c1ccncc1)c1ccccc1Cl | -10% | 3% | -5% | -4% | -5% | -2%
CC1CCN(C(=O)c2ccc(NC(=O)c3ccccc3)cc2)CC1 | 26% | / | 6% | -20% | 1% | 9%
Oc1ccc(CNc2cccc(F)c2F)c2cccnc12 | -17% | / | / | 9% | -17% | /
COc1ccc(CCNC(=O)c2csc3c2CCCCC3)c(OC)c1 | / | ? | / | -6% | / | /
CC(C)OCCCN1C(=O)c2[nH]nc(-c3ccccc3O)c2C1c1ccc(OCc2ccccc2)cc1 (configuration not stated) | / | -16% | / | 3% | / | /
CCN1C(=O)/C(=C/C=C2/CCCN2C)OC1=S | ? | / | ? | ? | 3.2µM* | ?
COc1ccc(Oc2cnc3ccccc3n2)cc1 | 3.5µM* | 19% | 28% | -10% | ? | -3%
O=C(Nc1cccc(Cl)c1)c1ccc2c(c1)OCCO2 | 1.8µM* | / | ? | 1.1µM* | 1.3µM* | 2.1µM*
Cc1cc(C)nc(NC(=NCCc2c[nH]c3ccccc23)NC(=O)c2ccco2)n1 | -3% | -14% | 12µM* | 0% | 9% | -24%
COc1ccc(-n2nc3ccc(NS(C)(=O)=O)cc3n2)cc1Cl | 25% | 25% | ? | 3.4µM* | ? | 16µM*
COc1ccccc1Nc1nc(C)cc(=O)[nH]1 | 11% | 29% | 21% | 5%[2.3 µM] | -3% | 3%
